Measured values taken from PubChem BioAssay (NCI).
“And” between values parts separate entries of the source, which are not always exact repeats. Identical values can stand only once. The panel holds about 83,000 compounds, 20% with a hit somewhere; the sample as a whole holds those more often.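 A percent growth of 40 corresponds to 60% growth inhibition; 0 means no net growth; -100 means all cells died. Active threshold: below 10.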 The source made the active and inactive calls.

Assays:
Experiment in all cases: NCI-60 one-dose screen, 48 h (100 = growth as untreated, 0 = no growth, -100 = all killed)
HCT-15 colon = test system: HCT-15 colon
HT29 colon = test system: HT29 colon
SNB-75 CNS = test system: SNB-75 CNS
SNB-19 CNS = test system: SNB-19 CNS
PC-3 prostate = test system: PC-3 prostate
UACC-62 melanoma = test system: UACC-62 melanoma
LOX IMVI melanoma = test system: LOX IMVI melanoma
SK-MEL-28 melanoma = test system: SK-MEL-28 melanoma
SK-MEL-2 melanoma = test system: SK-MEL-2 melanoma
UO-31 renal = test system: UO-31 renal
TK-10 renal = test system: TK-10 renal
ACHN renal = test system: ACHN renal
CAKI-1 renal = test system: CAKI-1 renal
A498 renal = test system: A498 renal
CCRF-CEM leukemia = test system: CCRF-CEM leukemia
MOLT-4 leukemia = test system: MOLT-4 leukemia
SK-MEL-5 melanoma = conditions: 10 µM unless noted
U251 CNS = conditions: 10 µM unless noted
EKVX NSCLC = conditions: 10 µM
SN12C renal = conditions: 10 µM

SMILES: COc1cccc2c1C(=O)c1c(O)c3c(c(O)c1C2=O)C[C@@](O)(C(=O)CO)C[C@@H]3OC1CC(N)C(O)C(C)O1 (some centres undefined)
- growth (HCT-15 colon; 0.0025 µM): 99.2% (inactive)
- growth (HCT-15 colon; 1 µM): 81.9% (inactive)
- growth (HCT-15 colon; 2.5 µM): 70.2% (inactive)
- growth (HCT-15 colon; 10 µM): 15.2% (inactive)
- growth (HT29 colon; 0.0025 µM): 93.2% (inactive)
- growth (HT29 colon; 1 µM): 40.7% (inactive)
- growth (HT29 colon; 2.5 µM): 55% (inactive)
- growth (HT29 colon; 10 µM): 4.69% (active)
- growth (SNB-75 CNS; 0.0025 µM): 98% (inactive)
- growth (SNB-75 CNS; 1 µM): 33% (inactive)
- growth (SNB-75 CNS; 2.5 µM): 7.99% (active)
- growth (SNB-75 CNS; 10 µM): -61.7% (active)
- growth (SNB-19 CNS; 0.0025 µM): 92.5% (inactive)
- growth (SNB-19 CNS; 1 µM): 21.1% (inactive)
- growth (SNB-19 CNS; 2.5 µM): 35.6% (inactive)
- growth (SNB-19 CNS; 10 µM): -0.904% (active)
- growth (PC-3 prostate; 0.0025 µM): 100% (inactive)
- growth (PC-3 prostate; 1 µM): 54.7% (inactive)
- growth (PC-3 prostate; 10 µM): 1.27% (active)
- growth (UACC-62 melanoma; 0.0025 µM): 97.5% (inactive)
- growth (UACC-62 melanoma; 1 µM): 14.8% (inactive)
- growth (UACC-62 melanoma; 10 µM): -60% (active)
- growth (LOX IMVI melanoma; 0.0025 µM): 81.7% (inactive)
- growth (LOX IMVI melanoma; 1 µM): 8.33% (active)
- growth (LOX IMVI melanoma; 10 µM): 5.68% (active)
- growth (SK-MEL-28 melanoma; 0.0025 µM): 93.7% (inactive)
- growth (SK-MEL-28 melanoma; 1 µM): 65.7% (inactive)
- growth (SK-MEL-28 melanoma; 2.5 µM): 70.7% (inactive)
- growth (SK-MEL-28 melanoma; 10 µM): -17% (active)
- growth (SK-MEL-2 melanoma; 0.0025 µM): 112% (inactive)
- growth (SK-MEL-2 melanoma; 1 µM): 31.3% (inactive)
- growth (SK-MEL-2 melanoma; 2.5 µM): 75.1% (inactive)
- growth (SK-MEL-2 melanoma; 10 µM): -28.5% (active)
- growth (UO-31 renal; 0.0025 µM): 87.1% (inactive)
- growth (UO-31 renal; 1 µM): 61.3% (inactive)
- growth (UO-31 renal; 2.5 µM): 67.3% (inactive)
- growth (UO-31 renal; 10 µM): 4.05% (active)
- growth (TK-10 renal; 1 µM): 63.3% (inactive)
- growth (TK-10 renal; 2.5 µM): 57.7% (inactive)
- growth (TK-10 renal; 10 µM): 25.4% (inactive)
- growth (ACHN renal; 0.0025 µM): 102% (inactive)
- growth (ACHN renal; 1 µM): 19.6% (inactive)
- growth (ACHN renal; 2.5 µM): 35.6% (inactive)
- growth (ACHN renal; 10 µM): -13.8% (active)
- growth (CAKI-1 renal; 1 µM): 45% (inactive)
- growth (CAKI-1 renal; 2.5 µM): 17.6% (inactive)
- growth (CAKI-1 renal; 10 µM): -28.9% (active)
- growth (A498 renal; 0.0025 µM): 93.5% (inactive)
- growth (A498 renal; 1 µM): 76.5% (inactive)
- growth (A498 renal; 2.5 µM): 52.6% (inactive)
- growth (CCRF-CEM leukemia; 0.0025 µM): 104% (inactive)
- growth (CCRF-CEM leukemia; 1 µM): 26.8% (inactive)
- growth (CCRF-CEM leukemia; 2.5 µM): 53.3% (inactive)
- growth (CCRF-CEM leukemia; 10 µM): -11.8% (active)
- growth (MOLT-4 leukemia; 0.0025 µM): 94.5% (inactive)
- growth (MOLT-4 leukemia; 1 µM): 5.51% (active)
- growth (MOLT-4 leukemia; 2.5 µM): -21.6% (active)
- growth (MOLT-4 leukemia; 10 µM): -12% (active)

SMILES: COc1c(O)cc2oc3cc(O)c(CC=C(C)C)c(O)c3c(=O)c2c1CC=C(C)C
- growth (HCT-15 colon; 10 µM): 24.1% (inactive)
- growth (HT29 colon; 10 µM): 27.6% (inactive)
- growth (SNB-75 CNS; 10 µM): 82.7% (inactive)
- growth (SNB-19 CNS; 10 µM): 96.4% (inactive)
- growth (PC-3 prostate; 10 µM): 41.1% (inactive)
- growth (SK-MEL-5 melanoma): 90% (inactive)
- growth (LOX IMVI melanoma; 10 µM unless noted): 0.237% (active)
- growth (SK-MEL-28 melanoma; 10 µM): 87.8% (inactive)
- growth (SK-MEL-2 melanoma; 10 µM): 89.8% (inactive)
- growth (UO-31 renal; 10 µM): 49.3% (inactive)
- growth (TK-10 renal; 10 µM): 89.1% (inactive)
- growth (ACHN renal; 10 µM): 58.8% (inactive)
- growth (CAKI-1 renal; 10 µM): 56.2% (inactive)
- growth (A498 renal; 10 µM): 97.2% (inactive)
- growth (CCRF-CEM leukemia; 10 µM): 47.8% (inactive)
- growth (MOLT-4 leukemia; 10 µM): 42.3% (inactive)

SMILES: N=S(c1ccccc1[N+](=O)[O-])c1ccccc1[N+](=O)[O-]
- growth (HCT-15 colon; 10 µM): -49.6% (active)
- growth (HT29 colon; 10 µM): -32.7% (active)
- growth (SNB-19 CNS; 10 µM): 108% (inactive)
- growth (U251 CNS): 84.5% (inactive)
- growth (PC-3 prostate; 10 µM): 89.4% (inactive)
- growth (SK-MEL-5 melanoma): 50.3% (inactive)
- growth (UACC-62 melanoma; 10 µM): 67.9% (inactive)
- growth (LOX IMVI melanoma; 10 µM unless noted): 3.28% (active)
- growth (SK-MEL-28 melanoma; 10 µM): 77.5% (inactive)
- growth (SK-MEL-2 melanoma; 10 µM): 89.2% (inactive)
- growth (EKVX NSCLC): 85.8% (inactive)
- growth (SN12C renal): 84.9% (inactive)
- growth (UO-31 renal; 10 µM): 5.99% (active)
- growth (TK-10 renal; 10 µM): 22.4% (inactive)
- growth (ACHN renal; 10 µM): 2.38% (active)
- growth (CAKI-1 renal; 10 µM): 85.5% (inactive)
- growth (A498 renal; 10 µM): 107% (inactive)
- growth (CCRF-CEM leukemia; 10 µM): 7.69% (active)
- growth (MOLT-4 leukemia; 10 µM): 98.9% (inactive)

SMILES: CCCCCCCCCCSC(=N)N
- growth (HCT-15 colon; 10 µM): -4.11% (active)
- growth (HT29 colon; 10 µM): -27.7% (active)
- growth (SNB-75 CNS; 10 µM): 80.7% (inactive)
- growth (SNB-19 CNS; 10 µM): 66.8% (inactive)
- growth (PC-3 prostate; 10 µM): 59% (inactive)
- growth (UACC-62 melanoma; 10 µM): -35% (active)
- growth (LOX IMVI melanoma; 10 µM unless noted): 47.8% (inactive)
- growth (SK-MEL-28 melanoma; 10 µM): 89.3% (inactive)
- growth (SK-MEL-2 melanoma; 10 µM): 61.9% (inactive)
- growth (UO-31 renal; 10 µM): 53.4% (inactive)
- growth (TK-10 renal; 10 µM): 60% (inactive)
- growth (ACHN renal; 10 µM): 50.1% (inactive)
- growth (CAKI-1 renal; 10 µM): 46.4% (inactive)
- growth (A498 renal; 10 µM): 95.1% (inactive)
- growth (CCRF-CEM leukemia; 10 µM): 51.3% (inactive)
- growth (MOLT-4 leukemia; 10 µM): 15.2% (inactive)

SMILES: C[n+]1c2cc(N)ccc2cc2ccc(N)cc21
- growth (HCT-15 colon; 10 µM): 19.6% (inactive) [middle of 4 runs]
- growth (HT29 colon; 10 µM): 4.57% (active) [middle of 4 runs]
- growth (UACC-62 melanoma; 10 µM): -30.5% (active) and -37% (active) and -78.6% (active)
- growth (LOX IMVI melanoma; 10 µM unless noted): 1.35% (active) [middle of 4 runs]
- growth (ACHN renal; 10 µM): 6.76% (active) [middle of 4 runs]
- growth (CAKI-1 renal; 10 µM): -22.5% (active) and 9.14% (active)
- growth (CCRF-CEM leukemia; 10 µM): 17.7% (inactive) [middle of 4 runs]
- growth (MOLT-4 leukemia; 10 µM): 9.49% (active) [middle of 4 runs]

SMILES: CS(=O)(=O)OC1CC(n2ccc(=O)[nH]c2=O)OC1COC(c1ccccc1)(c1ccccc1)c1ccccc1 (centres undefined)
- growth (HCT-15 colon; 10 µM): 93.7% (inactive)
- growth (HT29 colon; 10 µM): 96.1% (inactive)
- growth (SNB-75 CNS; 10 µM): 103% (inactive)
- growth (SNB-19 CNS; 10 µM): 99.8% (inactive)
- growth (PC-3 prostate; 10 µM): 91.3% (inactive)
- growth (UACC-62 melanoma; 10 µM): 97.7% (inactive)
- growth (SK-MEL-28 melanoma; 10 µM): 104% (inactive)
- growth (UO-31 renal; 10 µM): 81.5% (inactive)
- growth (TK-10 renal; 10 µM): 105% (inactive)
- growth (ACHN renal; 10 µM): 103% (inactive)
- growth (CAKI-1 renal; 10 µM): 103% (inactive)
- growth (A498 renal; 10 µM): 107% (inactive)
